Hit rate of the full screen: of about 39,000 compounds, about 3,300 (8.5%) were called active. This is one part of a sample in which actives are shown more often than they occur.
system: HepG2; test: cytotoxicity call (relative viability < 0.9); settings: 10 µM

Row | Compound | cytotoxicity call
1 | CCOC(=O)CCn1cc(F)c(=O)[nH]c1=O | inactive
2 | Cc1cc(=O)n(CNC(=O)c2ccco2)cn1 | inactive
3 | C[C@@H]1CN([C@H](C)CO)C(=O)Cc2cc(NC(=O)C3CCCCC3)ccc2O[C@@H]1CN(C)Cc1ccc(C(F)(F)F)cc1 | active
4 | COc1ccc2c3c([nH]c2c1)[C@H](CO)N(C[C@]13CN(CCc2ccccc2)C1)C(=O)CN1CCOCC1 | inactive
5 | COCCc1nc2c(c(=O)n(C)c(=O)n2C)n1C | inactive
6 | COc1ccc(C#Cc2ccc3c(c2)O[C@@H](CN(C)C(=O)c2ccccn2)[C@H](C)CN([C@@H](C)CO)S3(=O)=O)cc1 | inactive
7 | COc1ccc(S(=O)(=O)Nc2ccc3c(c2)C(=O)N([C@H](C)CO)C[C@H](C)[C@@H](CN(C)Cc2ccc(Cl)c(Cl)c2)OCCCC[C@H](C)O3)cc1 | active
8 | C[C@@H]1CN([C@H](C)CO)C(=O)Cc2cc(NC(=O)Nc3cccc4ccccc34)ccc2O[C@@H]1CN(C)C(=O)NC1CCCCC1 | inactive
9 | C[C@H](CO)N1C[C@H](C)[C@@H](CN(C)Cc2ccc(Oc3ccccc3)cc2)Oc2c(NC(=O)Nc3ccc4c(c3)OCO4)cccc2C1=O | inactive
10 | C[C@H](CO)N1C[C@H](C)[C@H](CN(C)C(=O)Nc2ccccc2C(F)(F)F)OCc2ccccc2-c2c(n(C)c3ccccc23)C1=O | inactive
11 | CCc1ccc(Nc2c3c(nc4ccccc24)CCC3)cc1 | active
12 | C[C@@H]1CN([C@H](C)CO)C(=O)c2cc(NS(=O)(=O)c3ccc(Cl)cc3)ccc2O[C@@H](C)CCCCO[C@@H]1CN(C)S(=O)(=O)c1ccc(Cl)cc1 | inactive
13 | COc1ccc(S(=O)(=O)Nc2ccc3c(c2)CC(=O)N([C@H](C)CO)C[C@@H](C)[C@H](CN(C)Cc2ccc(C(=O)O)cc2)O3)cc1 | inactive
14 | C[C@@H]1CN([C@@H](C)CO)C(=O)c2cccc(NC(=O)Nc3ccc(F)cc3)c2O[C@@H]1CN(C)S(C)(=O)=O | inactive
15 | Cc1noc(C)c1NC(=O)Nc1ccc2c(c1)C(=O)N([C@H](C)CO)C[C@@H](C)[C@H](CN(C)S(=O)(=O)c1ccc(F)cc1)OCCCC[C@@H](C)O2 | inactive
16 | C[C@H](CO)N1C[C@H](C)[C@H](CN(C)S(=O)(=O)c2ccc(Cl)cc2)Oc2ccc(NC(=O)CCN3CCOCC3)cc2C1=O | inactive
17 | COc1ccc(S(=O)(=O)N(C)C[C@H]2OCCCC[C@@H](C)Oc3ccc(NC(=O)c4ccccc4)cc3C(=O)N([C@@H](C)CO)C[C@@H]2C)cc1 | inactive
18 | C[C@@H]1CCCCO[C@H](CN(C)Cc2ccc3c(c2)OCO3)[C@H](C)CN([C@H](C)CO)C(=O)c2cc(NS(=O)(=O)c3ccc(Cl)cc3)ccc2O1 | inactive
19 | C[C@@H]1CN([C@H](C)CO)S(=O)(=O)c2ccc(C3=CCCC3)cc2O[C@H]1CN(C)C(=O)C1CCOCC1 | inactive
20 | C=C(NC(=O)C(=C)NC(=O)c1csc(C2=NC3c4csc(n4)C4NC(=O)c5csc(n5)C(C(C)(O)C(C)O)NC(=O)C5CSC(=N5)C(=CC)NC(=O)C(C(C)O)NC(=O)c5csc(n5)C3(CC2)NC(=O)C(C)NC(=O)C(=C)NC(=O)C(C)NC(=O)C(C(C)CC)NC2C=Cc3c(C(C)O)cc(nc3C2O)C(=O)OC4C)n1)C(N)=O (stereo unspecified) | active
21 | C[C@@H]1CN([C@@H](C)CO)C(=O)c2cc(NS(=O)(=O)c3cccs3)ccc2O[C@@H](C)CCCCO[C@@H]1CN(C)S(=O)(=O)c1cn(C)cn1 | inactive
22 | C[C@H]1CCCCO[C@H](CN(C)S(=O)(=O)c2ccc(F)cc2)[C@@H](C)CN([C@@H](C)CO)C(=O)c2cc(NC(=O)Nc3ccc(C(F)(F)F)cc3)ccc2O1 | inactive

Row | Compound | cytotoxicity call
23 | CNCc1ccncc1 | inactive
24 | C[C@H]1CN([C@@H](C)CO)C(=O)Cc2cc(NS(=O)(=O)c3cccs3)ccc2O[C@@H]1CN(C)S(=O)(=O)c1cn(C)cn1 | inactive
25 | C[C@H]1CN([C@@H](C)CO)C(=O)Cc2cc(NC(=O)Nc3ccc(F)cc3)ccc2O[C@@H]1CN(C)Cc1ccc(-c2ccccc2)cc1 | active
26 | CCOC(=O)C1=C(C)NC(c2ccccc2)=C(C(=O)OCc2ccc([N+](=O)[O-])cc2)[C@@H]1C#Cc1ccccc1 | inactive
27 | C[C@@H]1CN([C@H](C)CO)S(=O)(=O)c2ccc(C#Cc3ccncc3)cc2O[C@H]1CN(C)C(=O)C1CCCCC1 | active
28 | C[C@@H]1CN([C@H](C)CO)C(=O)c2cc(-c3cccc(C(=O)N(C)C)c3)cnc2O[C@H]1CN(C)S(=O)(=O)c1cccc(F)c1 | inactive
29 | O=C(C[C@@H]1CC[C@@H](NC(=O)CN2CCOCC2)[C@H](CO)O1)NCCc1ccncc1 | inactive
30 | C[C@H](CO)N1C[C@H](C)[C@@H](CN(C)C(=O)CN(C)C)Oc2cc(C#Cc3ccc(F)cc3)ccc2S1(=O)=O | inactive
31 | NCc1cccc2c1OCCCO2 | inactive
32 | COc1ccc(NC(=O)Nc2ccc3c(c2)C(=O)N([C@H](C)CO)C[C@H](C)[C@H](CN(C)S(=O)(=O)c2ccc(OC)cc2)OCCCC[C@@H](C)O3)cc1 | inactive
33 | C[C@@H]1CCCCO[C@@H](CN(C)S(=O)(=O)c2ccc(Cl)cc2)[C@@H](C)CN([C@@H](C)CO)C(=O)c2cc(NS(=O)(=O)c3ccc(F)cc3)ccc2O1 | active
34 | COc1ccc(NC(=O)N(C)C[C@@H]2Oc3ccc(NC(=O)CCCCCC(=O)Nc4ccccc4N)cc3CC(=O)N([C@@H](C)CO)C[C@H]2C)cc1 | inactive
35 | CC(=O)NCCCC[C@@H]1NC(=O)[C@H]2C[C@@H](C(=O)NCCCC[N+](C)(C)C)[C@@H](c3cccc(OCCO)c3)N2C1=O | inactive
36 | CC(C)NC(=O)Nc1ccc2c(c1)CC(=O)N([C@@H](C)CO)C[C@@H](C)[C@H](CN(C)C(=O)Nc1ccc3c(c1)OCO3)O2 | inactive
37 | CC(C)=C[C@H]1[C@@H](c2nc3ccc(Br)cc3[nH]2)C1(C)C | inactive
38 | CC(=O)Nc1ccccc1 | inactive
39 | CCCNC(=O)N(C)C[C@H]1Oc2cc(C#Cc3cccc(F)c3)ccc2S(=O)(=O)N([C@H](C)CO)C[C@H]1C | inactive
40 | C[C@@H]1CN([C@H](C)CO)C(=O)c2cccc(NC(=O)CCCCCC(=O)Nc3ccccc3N)c2O[C@H]1CN(C)Cc1ccc(-c2ccccc2)cc1 | inactive
41 | CCCNC(=O)N1C[C@]2(CCN(CC2)S(=O)(=O)c2ccccc2)c2c(n(c3cc(ccc23)OC)C)[C@H]1CO | inactive
42 | C[C@@H]1CN([C@@H](C)CO)C(=O)c2cc(NC(=O)C3CCCCC3)ccc2O[C@H]1CN(C)Cc1ccc(-c2ccccc2)cc1 | inactive
43 | CN1C(=O)c2cc(NS(=O)(=O)c3cccc(F)c3)ccc2OC[C@H]2O[C@@H](CC(=O)NCCN3CCCCC3)CC[C@H]21 | inactive
44 | COc1cccc(-c2ccc3c(c2)O[C@@H](CN(C)Cc2cncnc2)[C@@H](C)CN([C@@H](C)CO)S3(=O)=O)c1 | inactive

Row | Compound | cytotoxicity call
45 | C[C@H]1CN([C@@H](C)CO)C(=O)Cc2cc(NS(=O)(=O)c3ccc(Cl)cc3)ccc2O[C@H]1CN(C)Cc1ccc(Oc2ccccc2)cc1 | active
46 | CCCCCN1CC=C[C@@]23O[C@@H]4C=CCOC(=O)[C@@H]4[C@H]2C(=O)N(CCCO)[C@@H]3C1=O | inactive
47 | C[C@@H]1CN([C@@H](C)CO)C(=O)c2cc(NC(=O)CCC(F)(F)F)ccc2O[C@@H](C)CCCCO[C@@H]1CN(C)Cc1ccc(C(=O)O)cc1 | inactive
48 | C[C@@H]1CN([C@@H](C)CO)C(=O)c2cc(NS(=O)(=O)c3cn(C)cn3)ccc2O[C@H]1CN(C)S(C)(=O)=O | active
49 | C[C@@H]1CN([C@H](C)CO)C(=O)c2cc(NC(=O)Nc3ccccc3)ccc2O[C@@H](C)CCCCO[C@@H]1CN(C)CC1CCCCC1 | inactive
50 | C[C@@H]1CN([C@@H](C)CO)C(=O)Cc2cc(NS(=O)(=O)c3cccs3)ccc2O[C@H]1CN(C)Cc1ccc(Cl)c(Cl)c1 | inactive
51 | COc1ccc(S(=O)(=O)N(C)C[C@H]2Oc3ncc(C#CC4(O)CCCC4)cc3C(=O)N([C@@H](C)CO)C[C@H]2C)cc1 | inactive
52 | C[C@@H]1CN([C@@H](C)CO)C(=O)c2cc(NS(=O)(=O)c3ccccc3)ccc2O[C@@H]1CN(C)S(C)(=O)=O | inactive
53 | O=C(C[C@@H]1CC[C@H](NS(=O)(=O)c2ccc(F)cc2)[C@H](CO)O1)N1CCC(Cc2ccccc2)CC1 | inactive
54 | O=C(C1=C[C@H](c2ccc(Br)cc2)C[C@H](OCc2ccc(CO)cc2)O1)N1CCN(Cc2ccccc2)CC1 | inactive
55 | COc1ccc(S(=O)(=O)N(C)C[C@@H]2Oc3ccc(NC(=O)NC(C)C)cc3CC(=O)N([C@@H](C)CO)C[C@@H]2C)cc1 | inactive
56 | CNC(=O)[C@H]1Cc2ccccc2N1C(=O)COC | inactive
57 | COc1cc(OC)cc(C(=O)OCCCN2CCN(CCCOC(=O)c3cc(OC)cc(OC)c3)CC2)c1 | inactive
58 | COc1ccccc1CNC(=O)C[C@@H]1CC[C@H]2[C@@H](COC[C@H](O)CN2C(=O)Nc2ccc(Cl)cc2)O1 | inactive
59 | C[C@@H]1CN([C@H](C)CO)S(=O)(=O)c2ccc(C#Cc3cccc(F)c3)cc2O[C@H]1CN(C)S(=O)(=O)c1cn(C)cn1 | inactive
60 | Cn1cnc(S(=O)(=O)N2C[C@H](O)COC[C@H]3O[C@H](CC(=O)NCc4ccc(F)cc4)CC[C@@H]32)c1 | inactive
61 | C[C@H](CO)N1C[C@H](C)[C@@H](CN(C)Cc2ccccc2)Oc2ccc(NC(=O)CCCN(C)C)cc2C1=O | inactive
62 | C[C@H](CO)N1C[C@H](C)[C@H](CN(C)S(=O)(=O)c2ccc(F)cc2)OCCCC[C@H](C)Oc2ccc(NC(=O)Nc3ccc(C(F)(F)F)cc3)cc2C1=O | inactive
63 | Cn1cc(N2C[C@]3(COCCN(C(=O)C4(C#N)CC4)C3)OCC2=O)cn1 | inactive
64 | CO[C@H]1CN(C)C(=O)c2cc(NS(C)(=O)=O)ccc2OC[C@H](C)N(C(=O)C2CCCCC2)C[C@H]1C | inactive
65 | NC(=NC(=O)N1CCOCC1)c1ccccc1 | inactive
66 | C[C@@H]1CN([C@@H](C)CO)C(=O)Cc2cc(NC(=O)c3ccncc3)ccc2O[C@@H]1CN(C)S(=O)(=O)c1cccs1 | active

Source: the antibiotic and cytotoxicity screens of Wong et al. (2023)
